Source: PubChem BioAssay (National Center for Advancing Translational Sciences (NCATS))
Rows were chosen to be rich in hits. Some 7.9% of all compounds tested hit in one or more screens of this group.
HT1080 IDH1KD tx – toxicity to HT-1080 IDH1 knockdown cells (counter line) | HT-1080 IDH1 knockdown viability, ATP luminescence, 48 h | Potency, µM (titrated, usually from 46.1 µM), without a hit: at the top dose activity, negative = toxicity, usual class: cytotoxic | actives 2% (n = 360,000) | AID 686971;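 note: 0% = DMSO wells and -100% = cell-free medium wells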
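After a 2 h attachment period, IDH1KD HT-1080 cells took pin-transferred compound for 48 h at 37 °C; ATP-based luminescence after 10 min room-temperature reagent incubation reported viability.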
KB-3-1 tox – kills parental KB-3-1 adenocarcinoma cells; KB-3-1 viability, CellTiter-Glo ATP luminescence, 72 h; Potency, µM (highest dose often 46.1 µM), actives largely listed as cytotoxic; actives 1.4% (n = 400,000); note: % is set by controls: 0 for no effect and ±100 for the full control effect; nearly all actives have a fitted effect of over 60% in size
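Here the drug-naive KB-3-1 line serves as comparator for MDR sub-line selectivity; cells received compound titrations, 72 h at 37 °C, then CellTiter-Glo readout.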
KB-V1 cytotox – kills drug-selected multidrug resistant KB-V1 cells; KB-V1 MDR cells viability, CellTiter-Glo, 72 h; Potency, µM (series often up to 46.1 µM), usual class: cytotoxic; actives 3.4% (n = 400,000); AID 1347076; note: % is set by controls: 0 for no effect and ±100 for the full control effect; nearly all actives have a fitted effect of over 60% in size
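Compound-treated KB-V1 multidrug-resistant cells, 72 h, 37 degrees C; viability by CellTiter-Glo. Fitted qHTS curves give the values.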
MCF10A rerep – DNA re-replication induction in MCF 10a cells; MCF 10A DNA re-replication, Hoechst nuclear intensity, 48 h; Potency, µM (titrated, usually from 46.1 µM), for inactives: at the highest dose activity, positive = re-replication, usual class: activators; actives 2.9% (n = 350,000); AID 624296; note: % of control where 0% means no effect; nearly all actives have a fitted effect of over 50% in size
SW480 rerep – inducers of DNA re-replication in SW480 colon cancer cells; Potency, µM (highest dose often 46.1 µM), inactives show at the highest dose re-replication activation, most hits filed as activators; SW480 DNA re-replication, Hoechst DNA content imaging, 48 h; actives 1.8% (n = 340,000); AID 624297; note: % of control where 0% means no effect; nearly all actives have a fitted effect of over 55% in size
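Compounds, transferred as 23 nL by pin tool, were incubated with cells for 48 hr; DNA content per nucleus was then quantified by Hoechst staining and fluorescence plate imaging.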
HT1080NT lethal – kills 2HG-producing HT-1080-NT fibrosarcoma cells | HT-1080-NT fibrosarcoma viability, CellTiter-Glo ATP luminescence, 48 h | Potency, µM (titrated, usually from 46.1 µM), for inactives: top-dose activity, negative = less viability, hits mostly cytotoxic | actives 1.6% (n = 360,000);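 note: NT is the 2HG producing partner of a matched IDH1 knockdown line; 0% = DMSO-treated cells and -100% = media-only wells without cells; nearly all actives have a fitted effect of over 55% in size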
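Toxicity toward the 2HG-producing NT line was scored as %Activity, normalised to DMSO and no-cell wells, from CellTiter-Glo luminescence after 48 hours' treatment.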
* hit, by the source's call; i = inactive; ? = inconclusive; · = no result given. Calls come from the whole dose curve; as a rule, active = well fitted curve in the direction sought with a large enough effect; inconclusive = small, poorly fitted or top-dose-only effect, or another doubt; inactive = no such curve, though single readings can be large; an effect the other way counts as inactive or inconclusive. Potency is the fitted concentration of half-maximal effect.

SMILES	HT1080 IDH1KD tx	KB-3-1 tox	KB-V1 cytotox	MCF10A rerep	SW480 rerep	HT1080NT lethal
CCc1ccc(-n2nc(C)c3c(C)cc(=O)n(CC(=O)Nc4cc(Cl)ccc4OC)c32)cc1	·	i	i	·	·	·
O=S(=O)(c1ccc(-c2ccon2)s1)N1CCOCC1	2%	i	i	19%	0.58µM*	5%
O=C(Oc1cccc2cccnc12)c1ccc2c(c1)OCCO2	?	i	?	3.3µM*	10µM*	23µM*
CCOc1ccc(CCNC(=O)c2cnc3c(-c4ccc(F)cc4)c(C)nn3c2C)cc1OCC	·	i	i	·	·	·
COC(=O)Cc1ccc(NC(=S)Nc2cccc(C)n2)cc1	-17%	?	21µM*	-7%	-8%	-13%
OC(c1ccccn1)(c1ccccn1)c1ccccn1	?	i	10µM*	?	?	?
CC(Oc1ccccc1F)C(=O)/C=C/N(C)C (centres undefined)	-22%	i	?	-31%	-1%	-5%
CCOc1ccccc1NC(=O)CN1C(=O)C2(SCC(=O)N2c2cccc(F)c2)c2ccccc21 (centres undefined)	·	i	i	·	·	·
O=C(NCCc1ccccc1)c1ccc2nc(-c3ccco3)c(-c3ccco3)nc2c1	-1%	?	?	21µM*	?	4%
COc1cc(OC)cc(C(=O)Nc2nc(CC(=O)NCCc3ccccc3)cs2)c1	1%	i	?	4%	-2%	-2%
COc1ccc(-c2cc(NC=O)c3ncc(-c4cccc(C(F)(F)F)c4)n3c2)cc1OC	21µM*	?	?	·	·	?
O=C1OCCN1C(=O)[C@H]1[C@H](c2ccc([N+](=O)[O-])cc2)C(c2ccccc2)=NN1c1ccc(Br)cc1	-16%	i	i	-45%	-24%	-11%
CCOc1ccccc1N(CC(=O)NC(C)(C)C)C(=O)c1ccc(CN2CCOCC2)o1	-2%	i	15µM*	?	-3%	-1%
CCN(C[C@H]1N[C@@](CC)(C(=O)OC)[C@H]2C(=O)N(Cc3ccccc3)C(=O)[C@@H]12)S(=O)(=O)c1ccc(F)cc1	4%	i	i	4%	?	2%
COc1ccc(Cn2c(SCc3ccc(C(=O)NC4CCCC4)cc3)nc3ccncc32)cc1	·	i	i	·	·	·
CCN(CC)c1ccc2ccc(=O)oc2c1	0%	i	i	?	18µM*	0%
Cc1ccc2c(c1)C/C(=C/c1ccc(N(C)C)cc1)C2=O	·	i	i	·	·	·
CC1CCc2sc3ncn4nc(C(=O)NCc5ccco5)nc4c3c2C1 (centres undefined)	23%	i	6.5µM*	2%	-5%	12%
Cc1ccc(CCNc2nc3c(S(=O)(=O)c4ccc(C)cc4)nnn3c3ccsc23)cc1	·	i	i	·	·	·
COc1cccc(NC2c3ccccc3C(=O)N2Cc2ccccc2Cl)c1 (centres undefined)	?	i	i	?	21µM*	?
COc1ccc(OC)c(/C=C/c2ccc3ccccc3[n+]2C)c1	·	?	i	·	·	·
Cn1c(=O)oc2cc(S(=O)(=O)N3CCC(C(=O)N4CCN(c5cccc(Cl)c5)CC4)CC3)ccc21	·	i	i	·	·	·
COc1ccccc1NS(=O)(=O)c1cc(NC(=O)c2ccccc2)ccc1N1CCCC1	·	i	i	·	·	·
Cc1cc(Cl)c2c(c1)[C@]1(C(=O)N2)[C@@H]2C(=O)N(Cc3ccccc3)C(=O)[C@@H]2[C@@H]2CCCN21	?	?	?	9%	16%	?
Cc1cc(C)c(S(=O)(=O)N2CCN(C(=O)CCOc3ccccc3C)CC2)c(C)c1	0%	?	5.2µM*	0%	-6%	6%
SMILES	HT1080 IDH1KD tx	KB-3-1 tox	KB-V1 cytotox	MCF10A rerep	SW480 rerep	HT1080NT lethal
COc1cccc(C(=O)Oc2ccccc2/C=C\C(=O)c2cc3ccccc3o2)c1	21µM*	?	i	0.58µM*	?	18µM*
Cc1ccc(C)c(CN2CCC(CNC(=O)Nc3ccc(Cl)cc3)CC2)c1	-13%	?	?	2%	-17%	-1%
COc1ccc(OC)c(NS(=O)(=O)c2ccc(-c3cc(C)no3)s2)c1	·	4.6µM*	?	·	·	·
COc1cc(-c2nc3cnccn3c2NC(C)(C)CC(C)(C)C)ccc1O	-12%	i	i	2%	-3%	-5%
Cc1ccc(/C=C2\SC(=S)N(CCC(=O)N3CCCCC3)C2=O)cc1	2%	?	i	1%	-4%	4%
Cc1ccc(S(=O)(=O)N2CCCCC2)cc1NC(=O)C1CCC1	8%	i	23µM*	10%	6%	-1%
O=C(c1ccc(N2CCN(C(=O)c3ccccc3)CC2)cc1)c1cccc(F)c1	-5%	?	9.2µM*	9.2µM*	8%	-27%
COc1cc(C(=O)Nc2nc(-c3cccs3)cs2)cc(OC)c1OC	-10%	i	i	?	-8%	?
COc1ccc(C(=O)Nc2nc(-c3cccs3)cs2)cc1	5%	?	5.8µM*	?	-8%	5%
Cc1ccc(/C=C2\SC(N3CCCCC3)=NC2=O)cc1	-9%	i	i	-2%	0%	-10%
NC(=O)C1CCN(C2=C(Cl)C(=O)c3ccccc3C2=O)CC1	21µM*	?	?	13µM*	?	?
Cc1cccnc1NC(=O)CSc1ncnc2sc(C)c(C)c12	7%	i	15µM*	10%	-5%	-3%
CC1(C)CCN2CCC(C)(C)c3c(O)ccc1c32	?	?	i	13µM*	?	?
O=C(Nc1nc2ccc(F)cc2s1)C1=NN(c2ccccc2)C(=O)CC1	0%	?	i	-2%	-3%	-2%
CCOc1ccc(C2C=C(c3ccccc3)Nc3nnnn32)cc1 (centres undefined)	-14%	i	i	27%	0%	-11%
Cc1cc(NC(=O)/C=C/c2cccc(F)c2)n(-c2nc3ccccc3[nH]2)n1	-17%	?	?	16µM*	?	-8%
COc1cc2ccccc2cc1C(=O)N(CCN(C)C)c1nc2c(OC)ccc(OC)c2s1	?	?	i	?	?	16µM*
CCCCCCCCCC(=O)NNC(=O)c1c(O)c2ccccc2n(CC)c1=O	-16%	?	?	6%	-2%	-1%
COc1cccc(C(=O)N2CCCc3ccccc32)c1OC	-3%	i	i	·	·	-4%
